Data on 32 molecules can be found in PubChem BioAssay (Tox21).

Each structure is given as a SMILES string. Results filed as inconclusive are left out. Values without a mark were called inactive. Activity calls are given as the source filed them. Calls follow the shape of the dose curve; as a rule, active = well fitted activation curve with a large enough effect in the signal ratio in the repeat runs, with a control signal flat (not every such curve was filed as active); inconclusive = weak or mixed curves; inactive = flat fitted curve, though single readings scatter; the % refers to the signal ratio.
% is scaled to controls: 0 for no effect and ±100 for the full control effect.

A short description of the experiment: qHTS assay for small molecule activators of the heat shock response signaling pathway (AID 743210). The following applies: HeLa HSE-bla reporter, beta-lactamase ratio, 5 h; series mostly up to 62.6 µM; activation: at the top concentration. A digest of the protocol: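 HSE-bla HeLa cells (beta-lactamase reporter under heat shock response elements), plated overnight, then exposed to compounds 5 h at 37 C; LiveBLAzer B/G FRET substrate added, 2.5 h at room temperature, fluorescence intensity read.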
Take `CC(C)OC(=O)Nc1ccccc1`: the outcome was inactive.
The same measure, in the same setting: the same measure for `COC(=O)c1ccccc1N`: “inactive”.
With `CC1C=[C-]C=C1.[C-]#[O+].[C-]#[O+].[C-]#[O+].[Mn]`, the “activation” value was -0.775%.
In the case of `Clc1ccc(Cl)cc1`, the outcome was inactive.
Still for that read-out and setting: the value for `CC(=O)C=C(C)C` was “inactive”.
For the molecule `Cc1ccc(N)cc1N`, the result was inactive.
Consider `CCCCCCCCCl`, for which the “activation” value is 0.419% [at 81.1 µM].
Turning to `CCCN(CCC)c1c([N+](=O)[O-])cc(C(F)(F)F)cc1[N+](=O)[O-]`, the outcome was inactive.
On the same count and under the same terms, the same measure for `CN(C)N=O`: “inactive”.
On the same count and under the same terms, the value for `CCC(C)(CC)c1cc(NC(=O)c2c(OC)cccc2OC)on1` was “inactive”.
Same read-out and setting: the value for `O=C(NC(=O)c1c(F)cccc1F)Nc1cc(Cl)c(OC(F)(F)C(F)C(F)(F)F)cc1Cl` (configuration not stated) was “inactive”; that for `NCC(O)c1ccc(O)cc1` (configuration not stated) was “inactive”; that for `Clc1ccccc1Cl` was “inactive”.
On to `CC(C)C1(C)N=C(c2nc3ccccc3cc2C(=O)O)NC1=O` (configuration not stated), for which the result was inactive.
The same measure, in the same setting: the same measure for `Oc1ccccc1Cl`: “inactive”; for `ClCc1cccnc1`: “inactive”; for `O=NN1CCCC1`: “inactive”.
Still for that read-out and setting: the same measure for `CCNc1nc(NC(C)C)nc(SC)n1`: “inactive”; for `CCCCCOC(=O)c1ccccc1C(=O)OCCCCC`: “inactive”; for `O=c1n(Cl)c(=O)n(Cl)c(=O)n1Cl`: “inactive”.
Consider `COc1ccc2c3c1O[C@H]1[C@@H](O)C=C[C@H]4[C@@H](C2)N(C)CC[C@@]341`, for which the “activation” value is -1.69% [at 81.1 µM].
With `Cc1cc(-c2cc(C)c(N)c(C)c2)cc(C)c1N`, the result was inactive.
Same read-out and setting: the value for `CC(C)=C[C@@H]1[C@@H](C(=O)OCc2coc(Cc3ccccc3)c2)C1(C)C` was “inactive”; that for `O=[N+]([O-])c1ccc([As](=O)(O)O)cc1` was “inactive”.
As for `CC(C)OC(=O)Nc1cccc(Cl)c1`, the “activation” value is -0.467%.
Take `CN(N=O)c1ccccc1`: the outcome was inactive.
On the same count and under the same terms, the same measure for `CC(Oc1ccc(Cl)cc1Cl)C(=O)O` (configuration not stated): “inactive”; for `CN(C)[C@@H]1C(=O)C(C(N)=O)=C(O)[C@@]2(O)C(=O)C3=C(O)c4c(O)cccc4[C@@](C)(O)[C@H]3C[C@@H]12`: “inactive”.
With `Nc1ccc(Br)cc1`, the “activation” value is -0.486%.
Same read-out and setting: the same measure for `CN(C)CCO`: -2.58%.
For the molecule `CCC[N+](=O)[O-]`, the outcome was inactive.
Still for that read-out and setting: the value for `COP(N)(=O)SC` (configuration not stated) was “inactive”.
